# DT40 TDP1 CPT: qHTS for Inhibitors of human tyrosyl-DNA phosphodiesterase 1 (TDP1): qHTS in cells in presence of CPT. chicken DT40 Tdp1-/-;hTDP1 cells + 20 nM CPT, ATP luminescence, 48 h. Potency, µM (titrated, usually from 46.2 µM), usual class: inhibitors. hit rate 12% among 420,000. AID 686979, 2013; note: nearly all actives have a fitted effect of over 55% in size
#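 Cell growth measured by CellTiter-Glo luminescence after a minimum 48 h, 37 C compound exposure with 20 nM CPT in Tdp1-knockout DT40 cells stably expressing hTDP1, seeded 400/well; qHTS titration format.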
# IL1B secr inh: qHTS for Inhibitors of Inflammasome Signaling: IL-1-beta AlphaLISA Primary Screen; THP-1 LPS/ATP IL-1B secretion, AlphaLISA, 16 h; active compounds read low; activity change, % at 57.5 µM; AID 743279, 2014; hit rate 4.7% among 360,000; in the data active = activity change below about -50%; inconclusive = mostly about -30% to -49%
#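 THP-1 cells pretreated 1 hr with compounds (up to 57.5 uM final), then stimulated with LPS (250 ng/mL final) plus ATP (1.25 mM final); secreted IL-1B measured by AlphaLISA after 16 hr, decreased signal indicating inhibition.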
# DT40 TDP1 no CPT: qHTS for Inhibitors of human tyrosyl-DNA phosphodiesterase 1 (TDP1): qHTS in cells in absence of CPT. DT40 Tdp1-/- hTDP1 cells, no CPT, ATP luminescence, 48 h. Potency, µM (top dose mostly 46.2 µM), usual class: inhibitors. hit rate 15% among 420,000. AID 686978, 2013; note: nearly all actives have a fitted effect of over 55% in size
#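 Compound effects on proliferation are scored in DT40 Tdp1-/-;hTDP1 cells in the absence of CPT. ATP levels (CellTiter-Glo luminescence) are recorded after a ≥48 hr, 37 °C incubation.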
# MCF10A rereplic: A quantitative high throughput screen for small molecules that induce DNA re-replication in MCF 10a normal breast cells. hit rate 2.9% among 350,000. Potency, µM (series often up to 46.1 µM), hits mostly activators. MCF 10A DNA re-replication, Hoechst nuclear intensity, 48 h. AID 624296, 2012; note: nearly all actives have a fitted effect of over 50% in size
# SW480 rereplic: A quantitative high throughput screen for small molecules that induce DNA re-replication in SW480 colon adenocarcinoma cells | Potency, µM (titrated, usually from 46.1 µM), usual class: activators | SW480 DNA re-replication, Hoechst DNA content imaging, 48 h | AID 624297, 2012 | hit rate 1.8% among 340,000; note: nearly all actives have a fitted effect of over 55% in size
#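 Treated cells incubate 48 hr (37 C, 5% CO2), are stained 40 min with Hoechst, and nuclear fluorescence is enumerated; a rise in nuclei with high DNA signal marks re-replication.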
# Chronic BCR inh: qHTS Assay to Find Inhibitors of Chronic Active B-Cell Receptor Signaling. ABC-DLBCL IkBa-CBG/CBR reporter, luminescence ratio, 4 h. Potency, µM (titrated, usually from 46.1 µM), actives largely listed as inhibitors. hit rate 0.05% among 340,000. AID 493014, 2011; active = well fitted inhibition curve with a large enough effect in the signal ratio, with a control signal flat, not every such curve was filed as active; inconclusive = small, poorly fitted or top-dose-only effect, or effect the other way, or a change in a side signal; the % refers to the signal ratio
#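 TMD8 human ABC-DLBCL cells with doxycycline-inducible IκBα–green luciferase fusion and unfused red luciferase, in 0.5% FBS medium; compounds up to 46 uM, 4 h at 37C. Green/red luminescence ratio, filter-overlap corrected, fitted to concentration-response curves.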
# Numbers stand for hits; - = inactive; ? = inconclusive; . = no result shown; [ ] = another dose, or the depositor's remark. Most compounds without a hit are left out; they make up all but 19% or so of the library. Unless noted, calls come from the whole dose curve; as a rule, active = well fitted curve in the direction sought with a large enough effect; inconclusive = small, poorly fitted or top-dose-only effect, or another doubt; inactive = no such curve, though single readings can be large; an effect the other way counts as inactive or inconclusive.
SMILES,DT40 TDP1 CPT,IL1B secr inh,DT40 TDP1 no CPT,MCF10A rereplic,SW480 rereplic,Chronic BCR inh
COc1ccc(CNS(=O)(=O)c2ccc(N3CCCC3)cc2Br)cc1,?,-,?,-,-,-
Cc1cccc(-c2cc3c(N=O)c4ccccc4c-3n[nH]2)c1,?,-,?,?,-,?
COc1ccc(C2CC(c3ccccc3C(F)(F)F)=NN2c2ccc(S(N)(=O)=O)cc2)cc1 (centres undefined),?,-,?,1.84µM,0.731µM,-
CC(C)=CCc1c(-c2ccc(O)cc2O)oc2c3c(cc(O)c2c1=O)OC(C)(C)C=C3,20.6µM,-,?,-,-,.
CC1(C)Oc2ccc3ccc(=O)oc3c2/C(=C/N)C1=O,?,-,?,-,-,?
Clc1ccc(Nc2nnc(Cc3ccncc3)c3ccccc23)cc1,?,.,?,-,-,.
CCC(C)C(=O)Nc1nc(C)c(-c2csc(Nc3ccc(Cl)cc3)n2)s1 (centres undefined),16µM,-,9.2µM,?,-,-
CC1=C(C(=O)Nc2ccc(C)cc2C)C(c2cccs2)n2nc(SCc3cccc(C)c3)nc2N1 (centres undefined),21µM,.,18µM,.,.,.
CCOC(=O)N1CCN(C(=O)CSc2ccc(-c3cccnc3)nn2)CC1,.,.,.,.,.,-
O=C(COc1ccc(F)c(Cl)c1)Nc1ccc(N2CCOCC2)cc1,16µM,-,?,-,-,-
CCN(CC)CCNC1=NCCn2c1cc1cc(OC)ccc12,21µM,-76,?,?,?,-
COc1ccccc1CC1S/C(=N/N=C/c2ccco2)NC1=O (centres undefined),?,-,6.5µM,-,?,-
COc1ccc(S(=O)(=O)Nc2ccc3c(c2)C(=O)N([C@H](C)CO)C[C@H](C)[C@@H](CN(C)C(=O)Nc2ccc(C(F)(F)F)cc2)O3)cc1,-,-,-,-,-,-
CCc1nc(Nc2ccccc2)c2oc3ccccc3c2n1,?,-,?,-,-,?
CCOC(=O)c1sc(NC(=O)c2cccc(S(=O)(=O)N(CC)CC)c2)cc1C,2.6µM,-,4.6µM,-,-,?
CCOC(=O)CCN(c1ccccc1)S(=O)(=O)c1ccc2[nH]c(=O)ccc2c1,-,.,-,.,.,.
Brc1ccc(-c2cn3c(n2)CCc2ccc4cccnc4c2-3)cc1,-,-,-,23µM,?,?
CC(OC(=O)CNC(=O)c1ccc2ccccc2c1)C(=O)N(C)C1CCCCC1 (centres undefined),-,-,-,-,?,-
CC(=O)N1CCOc2ccc(S(=O)(=O)NC[C@H]3O[C@@H](n4ccc(=O)[nH]c4=O)[C@H](O)[C@@H]3O)cc21,-,-,-,-,-,.
CC(=O)OCC1OC(n2cnc3c(Cl)nc(Cl)nc32)C(OC(C)=O)C1OC(C)=O (centres undefined),?,.,20.6µM,.,.,.
COc1cc(NC(=O)c2cc3c(=O)n(Cc4ccco4)ccc3nc2C)cc(OC)c1OC,-,.,-,.,.,.
COc1ccc(CCNC(=O)c2cnc3sc(N4CCOCC4)nn3c2=O)cc1OC,-,.,-,.,.,.
Oc1c(N=Nc2ccc(F)cc2)ccc2ccccc12,9.2µM,-,14.6µM,?,-,-
COc1ccc(S(=O)(=O)N2CCCC2CNC(=O)C(=O)NCc2cccs2)cc1 (centres undefined),?,-,?,-,-,-
CCOC(=O)c1ccccc1NC(=O)CN1C(=O)CCS(=O)(=O)c2ccccc21,23.1µM,-,20.6µM,-,-,-
Cc1ccc(CN2C[C@@H](Sc3nc(C)cc(C)n3)C[C@H]2C(=O)N2CCN(c3ccccc3F)CC2)cc1,-[9.04 µM],.,?,.,.,.

# Screening results deposited in PubChem BioAssay by National Center for Advancing Translational Sciences (NCATS).
